PMC5700166
Positions count from the first letter of the chain named.

Tests used:
Assay in all cases: protein-binding microarray (PBM); PBM: ~300 nM protein, 6 mM HEPES pH 7.8, 80 mM KCl, 0.5 mM EDTA, 0.5 mM EGTA, 6% glycerol, 35 ng/ul poly-dIdC, 1% milk, 1 h, room temperature; Ap Aiptasia and Nv Nematostella (sea anemones) / Co Capsaspora / Aq Amphimedon (sponge) / Dm Drosophila / Hu human; RHD is the Rel homology domain; high values mean tight binding
Details in all cases: dsDNA, one strand shown
GST-Ap-NF-kB RHD = target: T1, GST-Ap-NF-kB RHD (Exaiptasia pallida (Aiptasia), UniProt A0A913YAJ5 2-422)
T1 sequence: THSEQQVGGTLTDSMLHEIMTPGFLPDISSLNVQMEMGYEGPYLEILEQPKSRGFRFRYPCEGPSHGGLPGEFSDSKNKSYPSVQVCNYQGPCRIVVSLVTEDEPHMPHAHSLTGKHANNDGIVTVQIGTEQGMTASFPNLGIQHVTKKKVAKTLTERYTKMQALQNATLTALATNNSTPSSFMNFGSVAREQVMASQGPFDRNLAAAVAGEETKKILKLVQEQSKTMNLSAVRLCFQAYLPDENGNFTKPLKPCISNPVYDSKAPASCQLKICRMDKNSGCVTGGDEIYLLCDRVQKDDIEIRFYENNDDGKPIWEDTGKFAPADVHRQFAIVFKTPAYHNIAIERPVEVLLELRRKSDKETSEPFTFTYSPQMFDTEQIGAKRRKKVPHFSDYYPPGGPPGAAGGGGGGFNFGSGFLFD

[1] = target: T2, GST-Nv-NF-kB (Cys allele) (Nematostella vectensis, UniProt E5G601 2-411)
T2 sequence: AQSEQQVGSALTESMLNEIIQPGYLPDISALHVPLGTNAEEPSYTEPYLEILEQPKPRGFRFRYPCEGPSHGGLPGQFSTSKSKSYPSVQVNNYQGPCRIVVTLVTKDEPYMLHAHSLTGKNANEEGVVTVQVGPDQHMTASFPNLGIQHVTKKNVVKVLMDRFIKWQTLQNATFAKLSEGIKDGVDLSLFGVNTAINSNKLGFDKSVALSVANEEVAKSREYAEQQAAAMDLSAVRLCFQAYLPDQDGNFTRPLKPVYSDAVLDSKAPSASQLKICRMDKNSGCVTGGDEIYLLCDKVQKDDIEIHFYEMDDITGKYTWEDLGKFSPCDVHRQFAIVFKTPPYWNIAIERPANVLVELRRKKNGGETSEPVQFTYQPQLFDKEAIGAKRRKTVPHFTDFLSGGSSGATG

[2] = target: T3, GST-Nv-NF-kB (Ser allele) (Nematostella vectensis, UniProt A7UNT2 2-411)
T3 sequence: T2 sequence with Q21R, C66S, S207N, E215Q, V217A, E225K, A268E, D399E

GST-Co-NF-kB = target: T4, GST-Co-NF-kB (Capsaspora owczarzaki, UniProt F1ARL5 200-546)
T4 sequence: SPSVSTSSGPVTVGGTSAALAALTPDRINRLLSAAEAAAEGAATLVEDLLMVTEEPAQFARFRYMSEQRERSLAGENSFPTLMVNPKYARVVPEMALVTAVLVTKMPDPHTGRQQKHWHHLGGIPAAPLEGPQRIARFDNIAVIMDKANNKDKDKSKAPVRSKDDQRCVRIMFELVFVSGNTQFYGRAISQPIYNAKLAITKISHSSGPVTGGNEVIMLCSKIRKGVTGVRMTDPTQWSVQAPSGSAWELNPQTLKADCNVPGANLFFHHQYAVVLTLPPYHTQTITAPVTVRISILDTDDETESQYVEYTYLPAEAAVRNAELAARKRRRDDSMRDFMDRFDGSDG

GST-Dm-Relish = target: T5, GST-Dm-Relish (Drosophila melanogaster, UniProt Q94527 99-473)
T5 sequence: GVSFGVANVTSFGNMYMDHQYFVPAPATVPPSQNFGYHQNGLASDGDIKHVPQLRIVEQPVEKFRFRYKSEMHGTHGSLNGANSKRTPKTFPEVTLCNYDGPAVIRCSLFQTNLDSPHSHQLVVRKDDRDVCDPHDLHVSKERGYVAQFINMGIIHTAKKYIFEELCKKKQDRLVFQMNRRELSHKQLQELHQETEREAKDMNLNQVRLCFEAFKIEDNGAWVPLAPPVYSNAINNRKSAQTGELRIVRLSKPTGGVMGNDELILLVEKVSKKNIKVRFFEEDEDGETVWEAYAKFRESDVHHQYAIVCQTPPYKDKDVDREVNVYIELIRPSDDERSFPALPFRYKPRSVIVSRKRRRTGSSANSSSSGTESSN

GST-Aq-NF-kB = target: T6, GST-Aq-NF-kB (Amphimedon queenslandica, UniProt A9Y5G7 2-389)
T6 sequence: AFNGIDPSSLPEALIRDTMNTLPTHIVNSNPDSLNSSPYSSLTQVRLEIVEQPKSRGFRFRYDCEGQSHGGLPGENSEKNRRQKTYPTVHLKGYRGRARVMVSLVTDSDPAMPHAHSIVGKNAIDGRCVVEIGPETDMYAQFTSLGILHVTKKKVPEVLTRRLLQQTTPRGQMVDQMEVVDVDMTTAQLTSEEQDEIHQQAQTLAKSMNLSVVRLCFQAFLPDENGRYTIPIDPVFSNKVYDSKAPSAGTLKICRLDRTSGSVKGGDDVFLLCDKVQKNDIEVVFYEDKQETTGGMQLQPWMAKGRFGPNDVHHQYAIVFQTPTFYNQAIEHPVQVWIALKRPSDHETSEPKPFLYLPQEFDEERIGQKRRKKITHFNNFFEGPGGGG

GST-Hu-p50 = GST-Hu-p50 (Homo sapiens, UniProt P19838 7-356)
Sequence of GST-Hu-p50 (P19838 7-356): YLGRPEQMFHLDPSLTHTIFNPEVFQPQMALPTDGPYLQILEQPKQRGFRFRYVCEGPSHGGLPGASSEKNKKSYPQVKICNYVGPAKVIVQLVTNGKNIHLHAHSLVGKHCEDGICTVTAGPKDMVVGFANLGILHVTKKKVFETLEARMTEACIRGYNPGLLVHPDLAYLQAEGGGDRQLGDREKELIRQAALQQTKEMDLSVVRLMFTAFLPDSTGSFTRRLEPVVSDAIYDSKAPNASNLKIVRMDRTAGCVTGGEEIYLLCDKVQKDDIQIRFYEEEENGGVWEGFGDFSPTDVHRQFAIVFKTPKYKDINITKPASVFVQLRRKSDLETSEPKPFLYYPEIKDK

Sequence	binding signal (GST-Ap-NF-kB RHD)	binding signal [1]	binding signal [2]	binding signal (GST-Co-NF-kB)	binding signal (GST-Dm-Relish)	binding signal (GST-Aq-NF-kB)	binding signal (GST-Hu-p50)
CCGATTAACATCAAGGGGAAAAATGATGTTAATCGGGTCTTGATTCGCTTGACGCTGCTG	6.62 z-score	8.51 z-score	11 z-score	9.12 z-score	4.24 z-score	6.11 z-score	6.67 z-score
CCGATTAACATCAAAAGTCCCCCTGATGTTAATCGGGTCTTGATTCGCTTGACGCTGCTG	8.58 z-score	8.14 z-score	8.36 z-score	7.93 z-score	9.15 z-score	7.54 z-score	6.72 z-score
CCGATTAACATCAAGAATTCCCCTGATGTTAATCGGGTCTTGATTCGCTTGACGCTGCTG	9.76 z-score	11.7 z-score	12.3 z-score	7.33 z-score	8.81 z-score	8.32 z-score	7.54 z-score
CCGATTAACATCAGGAAATCCCCTGATGTTAATCGGGTCTTGATTCGCTTGACGCTGCTG	10.8 z-score	12.1 z-score	12.5 z-score	4.46 z-score	10.3 z-score	10.9 z-score	8.31 z-score
CCGATTAACATCACCCACCCCCCTGATGTTAATCGGGTCTTGATTCGCTTGACGCTGCTG	3.58 z-score	2.85 z-score	4.5 z-score	3.74 z-score	4.19 z-score	3.84 z-score	3.99 z-score
CCGATTAACATCAAAAGATCCCCTGATGTTAATCGGGTCTTGATTCGCTTGACGCTGCTG	8.32 z-score	8.42 z-score	9.3 z-score	5.39 z-score	9.75 z-score	7.5 z-score	6.41 z-score
CCGATTAACATCAGGACTTTCCCTGATGTTAATCGGGTCTTGATTCGCTTGACGCTGCTG	6.5 z-score	10.2 z-score	6.68 z-score	1.87 z-score	7.98 z-score	10.5 z-score	5.32 z-score
CCGATTAACATCAGACTTTCCCCTGATGTTAATCGGGTCTTGATTCGCTTGACGCTGCTG	6.18 z-score	7.69 z-score	8.83 z-score	7.36 z-score	4.9 z-score	6.81 z-score	5.61 z-score
CCGATTAACATCAAATACTCCCCTGATGTTAATCGGGTCTTGATTCGCTTGACGCTGCTG	6.1 z-score	5.48 z-score	6.09 z-score	6.89 z-score	3.34 z-score	5.29 z-score	4.01 z-score
CCGATTAACATCAGGGGGGGCTATGATGTTAATCGGGTCTTGATTCGCTTGACGCTGCTG	4.3 z-score	3.34 z-score	3.58 z-score	5.06 z-score	4.12 z-score	4.07 z-score	4.09 z-score
CCGATTAACATCAAAGTTTCCCCTGATGTTAATCGGGTCTTGATTCGCTTGACGCTGCTG	7.96 z-score	9.57 z-score	12 z-score	10.6 z-score	5.37 z-score	7.26 z-score	6.85 z-score
CCGATTAACATCAGGGAAAATACTGATGTTAATCGGGTCTTGATTCGCTTGACGCTGCTG	3.76 z-score	6.09 z-score	6.82 z-score	4.49 z-score	4.93 z-score	5.71 z-score	4.76 z-score
CCGATTAACATCAAGGGAATTTATGATGTTAATCGGGTCTTGATTCGCTTGACGCTGCTG	4.54 z-score	7.59 z-score	7.58 z-score	3.54 z-score	4.78 z-score	5.69 z-score	5.62 z-score
CCGATTAACATCAGGAATATCCCTGATGTTAATCGGGTCTTGATTCGCTTGACGCTGCTG	2.84 z-score	3.66 z-score	2.12 z-score	1.54 z-score	2.78 z-score	6.03 z-score	3.26 z-score
CCGATTAACATCAGCACTCCCCCTGATGTTAATCGGGTCTTGATTCGCTTGACGCTGCTG	5.42 z-score	4.35 z-score	4.91 z-score	3.89 z-score	2.23 z-score	3.99 z-score	5.21 z-score
CCGATTAACATCAAGGAATCCCCTGATGTTAATCGGGTCTTGATTCGCTTGACGCTGCTG	9.79 z-score	9.72 z-score	10.4 z-score	3.63 z-score	10.1 z-score	7.6 z-score	7.1 z-score
CCGATTAACATCAAAAATTCCCCTGATGTTAATCGGGTCTTGATTCGCTTGACGCTGCTG	10.4 z-score	12.8 z-score	14 z-score	9.75 z-score	9.69 z-score	9.6 z-score	7.99 z-score
CCGATTAACATCAGGGACGTCCCTGATGTTAATCGGGTCTTGATTCGCTTGACGCTGCTG	7.37 z-score	7.13 z-score	4.26 z-score	1.08 z-score	6.25 z-score	8.52 z-score	4.54 z-score
CCGATTAACATCAGGGGATGTACTGATGTTAATCGGGTCTTGATTCGCTTGACGCTGCTG	4.43 z-score	4.79 z-score	5.58 z-score	3.02 z-score	9.92 z-score	5.33 z-score	4.4 z-score
